# Six1-Eya2 blk – inhibitors of human Six1/Eya2 interaction | activity change, % (concentration not given with the values) | AID 651725 | Q15475+O00167 | 360,000 compounds, 0.56% hits | AlphaScreen GST-Six1/His-Eya2 binding, biochemical; active compounds read low; in the data active means activity change below about -65%; inconclusive means mostly about -30% to -63%; further: on the % scale 0 is the no-effect control and ±100 the full control effect
# Target sequence (O00167 whole entry, looked up): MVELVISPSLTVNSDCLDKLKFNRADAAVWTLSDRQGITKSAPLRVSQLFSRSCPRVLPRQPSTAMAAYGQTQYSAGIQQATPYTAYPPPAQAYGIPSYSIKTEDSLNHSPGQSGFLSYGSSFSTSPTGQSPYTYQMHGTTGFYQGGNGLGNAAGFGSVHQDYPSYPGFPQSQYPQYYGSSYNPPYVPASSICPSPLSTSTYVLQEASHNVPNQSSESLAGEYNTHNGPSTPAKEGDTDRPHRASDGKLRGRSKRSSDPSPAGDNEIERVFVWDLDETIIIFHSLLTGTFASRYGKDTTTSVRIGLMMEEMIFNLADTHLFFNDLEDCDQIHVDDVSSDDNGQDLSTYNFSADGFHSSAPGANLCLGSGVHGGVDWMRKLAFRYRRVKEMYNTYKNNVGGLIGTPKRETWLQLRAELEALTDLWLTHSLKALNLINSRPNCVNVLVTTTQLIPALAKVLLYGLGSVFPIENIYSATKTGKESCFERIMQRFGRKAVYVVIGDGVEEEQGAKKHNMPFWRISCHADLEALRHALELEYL
# Target sequence (Q15475 whole entry, looked up): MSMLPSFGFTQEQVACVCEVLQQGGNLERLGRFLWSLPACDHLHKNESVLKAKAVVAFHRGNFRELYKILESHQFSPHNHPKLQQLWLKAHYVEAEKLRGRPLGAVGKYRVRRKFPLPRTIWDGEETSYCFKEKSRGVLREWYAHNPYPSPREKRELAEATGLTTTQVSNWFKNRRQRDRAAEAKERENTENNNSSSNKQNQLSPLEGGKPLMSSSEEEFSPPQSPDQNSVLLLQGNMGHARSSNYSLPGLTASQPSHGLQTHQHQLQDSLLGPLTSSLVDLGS
#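 Compounds are tested against tagged Six1 and Eya2 proteins bridged by glutathione donor and nickel acceptor beads; after a one-hour incubation at 37 °C without light, AlphaScreen emission is recorded.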
# HepG2 viability – HepG2 cytotoxicity, counter-screen for TGF-b inhibitors | 410,000 compounds, 0.76% hits | HepG2 CAGA-GFP viability, ATP luminescence, 18 h | Potency, µM (series often up to 46.1 µM), for inactives: at the top dose activity change, negative = cytotoxicity, actives largely listed as cytotoxic | AID 588856; further: potency means the concentration at half of the fitted maximal effect
#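 CellTiter-Glo luminescence gave cytotoxicity after 18 hours at 37 degrees C. The cells were HepG2 CAGA-GFP in 1% FBS DMEM, stimulated with 500 pg/mL TGF-beta after compound addition. %Activity was normalised to no-cell wells (complete cell-killing) and DMSO (no toxicity), and curves were fitted and classified.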
# ATXN2 expr inh – reduces ATXN2 reporter expression in HEK-293 cells; 360,000 compounds, 0.72% hits; Potency, µM (doses to about 57 µM), inactives show at the highest dose activity change, negative = inhibition, usual class: inhibitors; HEK-293 ATXN2-luciferase reporter, luminescence, 24 h; AID 1745845; further: potency means the concentration at half of the fitted maximal effect; on the % scale 0 is the no-effect control and ±100 the full control effect; nearly all actives have a fitted effect of over 55% in size
#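 qHTS (up to 57 uM final) was run with 24 h compound exposure of reporter cells at 37 °C. Each well was multiplexed: SteadyGlo luminescence measured ATXN2-luciferase expression after a fluorogenic Gly-Phe-AFC viability readout (25 uM final).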
# ATXN viability – reduces viability in counter-screen for ATXN expression inhibitors; S2 cells (HEK-293 line with an ATXN2-luciferase reporter) viability, CellTiter-Fluor protease fluorescence, 24 h; Potency, µM (top dose mostly 56.7 µM), actives largely listed as cytotoxic; 400,000 compounds, 0.49% hits; AID 651635; further: potency means the concentration at half of the fitted maximal effect; nearly all actives have a fitted effect of over 40% in size
# TGFb inhibitor – TGF-b pathway inhibition; HepG2 CAGA-GFP TGF-b/SMAD3 reporter, GFP fluorescence, 18 h; TGF-beta stimulated, 500 pg/mL final; Potency, µM (doses to about 46.1 µM), for the others: at the highest dose activity, negative = inhibition, most hits filed as inhibitors; 410,000 compounds, 1.2% hits; AID 588855; further: potency means the concentration at half of the fitted maximal effect; on the % scale 0 is the no-effect control and ±100 the full control effect; nearly all actives have a fitted effect of over 65% in size
#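 HEPG2 CAGA-GFP cells (1000/well, DMEM with 1% FBS) were pre-incubated 2 h at 37 degrees C, given compound by pin tool, then stimulated with TGF-beta at 500 pg/mL final for 18 h before per-cell GFP fluorescence imaging.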
# CtBP-E1A blk – blocks the CtBP interaction with E1A. AlphaScreen GST-E1A/His-CtBP binding, 1536-well; active compounds read low. activity change, % (test concentration not listed). 340,000 compounds, 0.49% hits. AID 651724; in the data active means activity change below about -65%; inconclusive means mostly about -30% to -63%; further: on the % scale 0 is the no-effect control and ±100 the full control effect
#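 AlphaScreen with 125 nM GST-E1A and 125 nM His-CtBP (5X stocks) in Tris pH 8.0, 300 mM NaCl, BSA, Tween 20, TCEP. Compounds preincubated 2 h at 37 deg C, then glutathione donor/nickel acceptor beads added for 1 h at 37 deg C in dark.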
# Starred values were filed as active, the others as inactive; i = inactive; ? = inconclusive; . = no result shown; ! = not active in a repeat; [ ] = dose if it differs, or a comment. Shown are actives, neighbours in structure and some others; about 2.8% of the full set was active somewhere. Unless noted, the call rests on the fitted dose curve; in most records, active means well fitted curve in the direction sought with a large enough effect; inconclusive means small, poorly fitted or top-dose-only effect, or another doubt; inactive means no such curve, though single readings can be large; an effect the other way counts as inactive or inconclusive.
SMILES,Six1-Eya2 blk,HepG2 viability,ATXN2 expr inh,ATXN viability,TGFb inhibitor,CtBP-E1A blk
CCNC(=S)NNC(=O)c1cc(-c2ccc(OC)cc2)nc2ccccc12,-7,7.9µM*,-28%,i,-3%,-10
COC(=O)C1=C(C)N(Cc2ccccc2)C(=NCc2ccccc2)N[C@H]1c1cccc(C(F)(F)F)c1,-3,14µM*,?,.,?,2
CC(O)(C#Cc1ccc2c(c1)N(c1nc(N)ncc1Cl)CC2)c1nccs1 (stereo not drawn),.,.,-17%,.,.,.
COc1ccc(-c2[nH]nc3nc(-c4cc(Br)ccc4OC)cc(C(=O)O)c23)cc1,.,-16%,-7%,i,0%,.
COc1cc2[nH]c(=S)nc(NCCCOC(C)C)c2cc1OC,-86*,1%,?,i,7%,-93*
COc1cc(NC(=O)c2cccs2)c(OC)cc1NC(=O)CCC(=O)Nc1cccc2ncccc12,-82*,-11%,-6%,i,-13%,-87*
CSc1ccc(CCNC(=O)CCn2c(=O)c3cccn3c3cccnc32)cc1,.,-24%,.,.,-1%,.
COc1cnc(-c2ccccn2)[nH]c1=O,-91*,9%,-9%,i,18%,-94*
C[C@H](CSC(=O)c1ccccc1)C(=O)N1C[C@@H](Sc2ccccc2)C[C@H]1C(=O)O,.,.,.,i,.,.
Cc1cc2c(c(-c3cnccn3)c1)OC(CNC(=O)c1ccccc1C(F)(F)F)C2 (stereo not drawn),.,.,.,i,.,.
CC(C)C[C@H]1CN([C@@H](Cc2ccccc2)CN2CCC[C@H]2CN2C(=O)C(=O)NC[C@@H]2Cc2ccccc2)C(=O)C(=O)N1CCc1ccccc1,0,.,8%,i,.,3
CCc1noc(C)c1C(=O)N1CCOc2ccc(CN3CCN(c4ccccn4)CC3)cc2C1,.,.,.,i,.,.
CCC(C)NC(=O)c1ccc2c(c1)N=C(C)c1cc(C)ccc1S2 (stereo not drawn),.,-22%,-19%,?,7.1µM*,.
Cc1csc(NC(=O)c2sc3nc4c(c(C(F)(F)F)c3c2N)CCC4)n1,.,.,0.097µM*,.,.,.
CCCCOC(=O)NC1CCc2cc(OC)c(OC)c(OC)c2-c2ccc(SC)c(=O)cc21 (stereo not drawn),-14,0%,1%,0.038µM*,-80%,-13
COc1ccccc1CNC(=O)c1oc2c(c1C)-c1nn(Cc3ccc(Cl)cc3)cc1CC2,.,-30%,.,.,0%,.
Nc1c(Cl)ncnc1N/N=C/c1ccc2ccccc2n1,-80*,-20%,7.9µM*,10µM*,4.5µM*,-80*
COc1ccc(/C=N/NC(=O)c2ccn[nH]2)cc1COc1ccc(Cl)cc1Cl,-13,-41%,-5%,i,14µM*,-10
Oc1c(CNc2ccccc2)cc(COCc2ccccc2)c2cccnc12,.,-10%,?,i,?,.
O=C(CCC(=O)NNC(=O)COc1ccccc1)NCc1ccccc1,2,13µM*,-3%,i,?,-1
COc1ccc(-c2cccc(C3C4C=CCCC4(C)C(=O)N3Cc3ccccc3)c2)cc1 (stereo not drawn),.,-23%,.,.,?,.
CN(C)c1ccc(NC(=O)Nc2csc3ccccc23)cc1,?,-13%,52%,i,-11%,?
COc1ccc(/C=C2/SC(=S)N(Cc3ccccc3)C2=O)cc1O,-20,-89%,5%,i,?,-5
Cc1ccccc1C(=O)NC(C)c1nnc2n1CCN(Cc1ccccc1F)CC2 (stereo not drawn),.,.,.,i,.,.
O=C1C2C3C=CC(CO)(O3)C2C(=O)N1c1ccccc1-c1ccccc1 (stereo not drawn),-8,13µM*,?,?,13µM*,-10
SMILES,Six1-Eya2 blk,HepG2 viability,ATXN2 expr inh,ATXN viability,TGFb inhibitor,CtBP-E1A blk
COc1ccc(Cn2nnnc2CN2CCC(c3nc4ccccc4s3)CC2)cc1,-8,-21%,-25%,i,1%,-16
COc1cc([N+](=O)[O-])cc(/C=N/NC(=O)C(C)Nc2cccc3ccccc23)c1O (stereo not drawn),?,-45%,20µM*,?,?,?
COC(=O)[C@@H]1C[C@H](NC(=O)c2cc(C(F)(F)F)ccc2Cl)CN1Cc1cccc(O)c1,.,.,.,i,.,.
CC(CSC(=O)c1ccccc1)C(=O)N1C[C@@H](Sc2ccccc2)C[C@H]1C(=O)O (stereo partly drawn),.,.,9%[25.6 µM],i,.,.
c1ccc(CN2CCC(Nc3nc(-c4cccnc4)nc4ccccc34)CC2)cc1,-19,-62%,?,i,16µM*,-6
Cc1ccc2nc3c(c(Nc4ccc(C)c(C)c4)c2c1)CCC3,.,-28%,?,18µM*,?,.
CSC1(SC2=NCCN2)SC2(NCCN2)S1,6,-15%,?,?,13µM*,-2
C[C@H](NC(=O)c1ccco1)C(=O)Nc1nc(-c2ccccn2)cs1,-89*,-19%,-17%,i,0%,-89*
CCc1ccc(CN(Cc2cn[nH]c2-c2ccc(OC)cc2)C(=O)Nc2ccc(C)c(F)c2)cc1,.,-43%,.,.,10µM*,.
OC[C@H]1OC(O)C[C@@H](O)[C@H]1O (stereo partly drawn),.,.,8%,.,.,.
Cc1coc2cc3oc(=O)c(CC(=O)NCCc4ccccc4)c(C)c3cc12,.,-3%,.,.,-11%,.
Cc1cccc2sc(N(CCCN(C)C)C(=O)COc3ccc(Cl)cc3)nc12,-12,22µM*,-38%,i,-25%,-8
O=c1[nH]c(=O)n([C@H]2C[C@@H](O)[C@@H](CO)O2)cc1F,.,-37%,1.1µM*,.,?,.
Cc1c(O)ccc(/C=N/Nc2nc(-c3cccnc3)nc3ccccc23)c1O,-68*,6.3µM*,.,?,?,.
CCCC(=O)Oc1ccc2[nH]c(C(=O)c3cc4ccccc4[nH]3)cc2c1,.,-25%,.,.,-24%,.
